Test results: PubChem BioAssay AID720605 (Broad Institute, 2013)
Results with a measured potency or affinity are listed apart. Calls of active or inactive are those of the source.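 How the source made its calls: active means cell viability signal falls with a fitted half-maximal concentration within twice the top dose at all three treatment times; inconclusive means treatment times give differing calls; inactive means every treatment time called inactive.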

Assay: cytotoxicity in U-251 CNS tumor cells – cell-based, Alamar Blue fluorescence, 8/24/48 h, dry powder, HRAS target identification, dose response (AID 720605)
Settings: U-251 glioblastoma viability, 8-48 h; series mostly up to 35 µM

Row | SMILES | outcome
1 | CCC(=O)N(c1ccc(OC)c(Cl)c1)C(C(=O)NCCc1ccccc1)c1cccs1 (configuration not stated) | inactive
2 | Cc1onc(C(=O)N2CCN(C(c3ccncc3)c3ccncc3)CC2)c1[N+](=O)[O-] | inactive
